MEP2-GFP yeast = alters MEP2-GFP fluorescence in TOR pathway yeast screen; S. cerevisiae MEP2-GFP strain, flow cytometry GFP, 3 h; 100% = DMSO control level; GFP response vs DMSO, % at 10 µM; hit rate 0.51% among 330,000; AID 2016;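 active means GFP response versus DMSO above a set limit, roughly screen mean plus 3 SD, cut at about 180% in these data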;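 further: median GFP fluorescence of the barcode-gated MEP2-GFP cells per well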
AGP1 TOR yeast = yeast TOR pathway AGP1-GFP modulation. GFP response vs DMSO, % at 10 µM. hit rate 0.02% among 320,000. AID 2066. S. cerevisiae AGP1-GFP multiplex flow cytometry, 3 h; GFP as percent of DMSO wells;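 active means GFP response relative to DMSO above a set limit, near screen average plus 3 SD, cut at about 150% in these data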;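 further: median GFP channel fluorescence of the gated AGP1 strain per well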
LAP4-GFP MLPCN = yeast TOR pathway LAP4-GFP modulation. S. cerevisiae LAP4-GFP multiplex, flow cytometry GFP, 3 h; median GFP as percent of DMSO wells. hit rate 0.34% among 320,000. GFP response vs DMSO, % at 10 µM;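 active means GFP response vs DMSO above a set limit, about the screen mean plus 3 SD, cut at about 150% in these data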
RPL19A-GFP yeast = modulators of TOR pathway RPL19A-GFP in S. cerevisiae. AID 2025. S. cerevisiae RPL19A-GFP strain, flow cytometry, 3 h; stronger effect = lower value. percent response vs DMSO, % at 10 µM. hit rate 0.3% among 330,000;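 active means percent response vs DMSO below 50%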;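 further: median channel GFP fluorescence of the barcoded RPL19A-GFP strain; ratio of sample median GFP to plate DMSO average so 100% = DMSO; lower means less RPL19A-GFP as with rapamycin TOR inhibition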
Efflux pump inh = antifungal efflux pump inhibition, Nile Red retention | S. cerevisiae Candida pump triplex | inhibition, % at 10 µM | hit rate 0.44% among 330,000;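 active means plate passing quality check with inhibition over a set limit, or well fluorescence over plate mean plus 4 SD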;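 further: Nile Red retained in pooled yeast measured as flow cytometry median fluorescence; 0% = buffer negative control and 100% = Enniatin B positive control; higher means more Nile Red kept so more efflux inhibition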
CIT2-GFP yeast = yeast TOR pathway CIT2-GFP modulation; S. cerevisiae CIT2-GFP strain, flow cytometry, 3 h; 100 means same as DMSO wells; GFP response vs DMSO, % at 10 µM; hit rate 0.065% among 320,000;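 active means GFP response relative to DMSO above a set limit, near the screen mean plus 3 SD, cut at about 150% in these data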;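 further: ratio of well median GFP fluorescence to mean of DMSO wells on the plate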
Cmpd fluor yeast = counter-screen for efflux pump inhibitors: compound fluorescence. shares compounds with Efflux pump inh. S. cerevisiae AD/pABC3, flow cytometry. fluorescence ratio to DMSO, % at 10 µM. hit rate 4% among 1,700;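 active means fluorescence ratio to DMSO above its plate's cutoff, the plate mean ratio plus 5 SD, cut at about 210% in these data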;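 further: unstained yeast with no Nile Red so the signal is compound autofluorescence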
Mdr1 pump inh = blocks the Candida albicans Mdr1 efflux pump in yeast; shares compounds with Efflux pump inh; S. cerevisiae AD/CaMDR1, Nile Red efflux, flow cytometry; inhibition, % at 10 µM; hit rate 1% among 1,700; in the data active means inhibition above about 26%;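 further: 0% = DMSO vehicle and 100% = reference inhibitor; higher means more Nile Red retained so more efflux inhibition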
CaCdr2 efflux inh = inhibitors of Candida albicans Cdr2 efflux pump | hit rate 4% among 1,700 | shares compounds with Efflux pump inh | Nile Red retention ratio vs DMSO, % at 10 µM | AID 588520 | S. cerevisiae AD/CaCDR2, Nile Red retention, flow cytometry; in the data active means Nile Red retention ratio vs DMSO above about 190%;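 further: higher ratio means more blocking of Cdr2 efflux of the dye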
Cdr1 pump inh = inhibitors of Candida albicans Cdr1 efflux pump; shares compounds with Efflux pump inh; S. cerevisiae AD/CaCDR1, Nile Red efflux, flow cytometry; inhibition, % at 10 µM; hit rate 1% among 1,700; AID 588522;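 active means inhibition above the screen-wide mean plus twice its standard deviation, cut at about 32% in these data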
An asterisk follows results filed as active; nt = not tested or not shown; [ ] = dose if it differs, or a comment. Only some compounds are listed: those with a hit (about 1.3% of all), similar ones and a draw of the others.

SMILES | MEP2-GFP yeast | AGP1 TOR yeast | LAP4-GFP MLPCN | RPL19A-GFP yeast | Efflux pump inh | CIT2-GFP yeast | Cmpd fluor yeast | Mdr1 pump inh | CaCdr2 efflux inh | Cdr1 pump inh
CCOC(=O)c1cccc(NC(=O)COc2ccc([N+](=O)[O-])cc2)c1 | 105.8 | 95.0 | 108.3 | 97.4 | 0.1 | 89.9 | nt | nt | nt | nt
CCOCCCNCc1ccc(OCCC(C)C)c(OC)c1 | 96.5 | 89.9 | 87.6 | 103.6 | 0.0 | 96.2 | nt | nt | nt | nt
Cc1nnc(N=c2ssnc2Cl)o1 | 88.7 | 68.9 | 143.2 | 87.1 | 0.0 | 80.5 | nt | nt | nt | nt
COc1cccc(CN(CC(=O)NCC2CCCO2)C(=O)CCC(=O)Nc2cc(C)on2)c1 (stereo not given) | 93.4 | 96.2 | 99.6 | 99.6 | 0.0 | 94.4 | 124.4 | 0.2 | 109.9 | 0.4
CCCc1nnc(NC(=O)COc2ccc3c(c2)OCO3)s1 | 106.3 | 96.3 | 106.0 | 101.6 | 93.0* | 98.1 | 99.0 | -0.2 | 109.4 | -0.1
CCN1C(=O)c2cccc3c(S(=O)(=O)N(C(=O)c4cccnc4)c4ccc(OC)cc4)ccc1c23 | 98.7 | 75.9 | 94.2 | 102.6 | 12.7* | 81.7 | 101.5 | 0.2 | 99.6 | 0.1
COc1cccc(OC)c1OCCCCCCN1CCN(C)CC1 | 108.4 | 102.2 | 93.8 | 103.8 | 0.1 | 107.5 | nt | nt | nt | nt
CCOC(=O)c1c(NC(=O)Cn2nc(C(=O)O)c3ccccc3c2=O)sc2c1CCC(C)C2 (stereo not given) | 106.8 | 97.6 | 99.4 | 100.6 | 0.5* | 87.2 | 106.7 | 0.1 | 95.1 | 0.0
COc1ccc(-c2nnc(NC(=O)c3ccc(F)cc3)o2)cc1 | 109.7 | 102.6 | 114.5 | 102.0 | 1.0* | 97.8 | 99.8 | 0.1 | 124.7 | 0.2
Cc1ccc(S(=O)(=O)N2CCN(C(=O)c3ccc([N+](=O)[O-])cc3)C2)cc1 | 107.6 | 103.3 | 101.2 | 101.2 | 0.0 | 106.9 | nt | nt | nt | nt
Cc1ccc(Cl)cc1N1CCN(c2cccc[n+]2C)CC1 | 101.9 | 97.6 | 94.2 | 99.9 | 2.2* | 95.9 | 95.5 | -0.2 | 92.2 | 0.0
CC(=O)N1CCC(O)(c2cccc(C(F)(F)F)c2)CC1 | 99.6 | 100.3 | 92.5 | 96.0 | -0.1 | 102.4 | nt | nt | nt | nt
O=C(NC1CCCCCC1)C(=O)NC1CC1 | 110.6 | 94.5 | 101.0 | 102.0 | 0.0 | 105.8 | nt | nt | nt | nt
Cc1ccc(N2CC(C(=O)Nc3ccc(S(=O)(=O)NCC4CCCO4)cc3)CC2=O)cc1C (stereo not given) | 96.4 | 99.0 | 96.3 | 97.7 | 0.0 | 110.9 | nt | nt | nt | nt
Cc1cc(OCc2cc(C(=O)N(C)Cc3ccccn3)no2)cc(C)c1Cl | 82.3 | 79.1 | 87.1 | 89.0 | 0.6 | 76.0 | 89.9 | -0.2 | 100.1 | 0.1
CC(NC(=O)/C=C/c1ccco1)c1nc2ccccc2n1Cc1c(Cl)cccc1Cl (stereo not given) | 89.8 | 98.5 | 94.2 | 98.3 | 11.4* | 105.4 | 98.6 | -0.3 | 95.1 | 0.1
CS(=O)(=O)N(CC(=O)N1CCCCC1)Cc1ccccc1 | 100.7 | 102.4 | 98.3 | 100.5 | 0.0 | 102.2 | nt | nt | nt | nt
Cc1ccc(S(=O)(=O)N(C)C[C@H]2Oc3c(NC(=O)Nc4cccc5ccccc45)cccc3C(=O)N([C@@H](C)CO)C[C@@H]2C)cc1 | 99.7 | 101.8 | 108.7 | 101.1 | 0.9 | 96.6 | 109.0 | 0.6 | 110.2 | 1.6
O=C(Nc1ccc(S(=O)(=O)Nc2ccccn2)cc1)c1ccc(Cl)cc1Cl | 89.9 | 91.8 | 86.4 | 96.0 | 0.1 | 90.2 | nt | nt | nt | nt
CCCCN1C(=S)NC[C@@H]1Cc1cccc2ccccc12 | 102.1 | 94.9 | 106.3 | 102.3 | 0.2 | 86.4 | 92.1 | -0.5 | 95.1 | -0.1
COCC(C)NC(=O)CCS(=O)(=O)c1nc(-c2ccc(OC)cc2)cc(C(F)(F)F)n1 (stereo not given) | 93.0 | 91.4 | 88.4 | 89.5 | 0.2 | 95.9 | nt | nt | nt | nt
CC(C)Cc1cc(CNC(=O)C2CCC(=O)N(Cc3cccc(C(F)(F)F)c3)C2)on1 (stereo not given) | 121.9 | 107.5 | 123.4 | 92.3 | 9.2* | 120.6 | 105.0 | -0.1 | 95.1 | -0.3
O=C(O)c1cc(NC(=O)c2cccc(N3C(=O)c4ccccc4C3=O)c2)cc(C(=O)O)c1 | 104.9 | 95.7 | 73.8 | 108.2 | 0.1 | 92.8 | nt | nt | nt | nt
Cc1ccc(C(=O)NCCNC(=O)c2ccc(F)cc2)cn1 | 106.5 | 105.6 | 99.3 | 103.1 | -0.1 | 99.2 | nt | nt | nt | nt
Cc1ccc(-n2nc3c(=O)n(CCCC(=O)NCCN4CCN(C)CC4)nc(C)c3c2C)cc1 | 108.6 | 101.2 | 101.7 | 110.4 | 5.4* | 102.9 | 104.5 | -0.5 | 98.5 | -0.1
SMILES | MEP2-GFP yeast | AGP1 TOR yeast | LAP4-GFP MLPCN | RPL19A-GFP yeast | Efflux pump inh | CIT2-GFP yeast | Cmpd fluor yeast | Mdr1 pump inh | CaCdr2 efflux inh | Cdr1 pump inh
CC(=O)n1nc2nc(C)cc(C)c2c1N | 101.2 | 100.8 | 98.4 | 100.0 | 0.1 | 101.6 | nt | nt | nt | nt
CCCCc1nnc(NC(=O)COc2ccc3c(C)cc(=O)oc3c2)s1 | 109.4 | 111.8 | 114.7 | 108.7 | -0.1 | 107.0 | 99.8 | -0.1 | 99.7 | -0.1
Cc1cccc(N2CCN(Cc3ccc([N+](=O)[O-])o3)CC2)c1C | 103.7 | 104.3 | 102.5 | 104.3 | -0.1 | 103.8 | nt | nt | nt | nt
O=C(COC(=O)Cc1cccc(C(F)(F)F)c1)Nc1ccc2[nH]c(=O)[nH]c2c1 | 101.0 | 105.0 | 105.4 | 99.1 | 0.1 | 100.8 | nt | nt | nt | nt
O=C(CCCc1ccccc1)Nc1cccc([N+](=O)[O-])c1 | 119.0 | 100.1 | 105.7 | 111.4 | 0.8* | 105.1 | 100.2 | -0.1 | 122.6 | 0.1
NNC(=O)Cn1nc(Cc2ccccc2)n(N)c1=O | 97.3 | 96.8 | 92.8 | 97.7 | 0.2 | 93.2 | nt | nt | nt | nt
O=c1[nH]c(C2CCN(S(=O)(=O)c3ccc4c(c3)OCCO4)CC2)nc2c1nnn2Cc1cccc(F)c1 | 124.6 | 94.0 | 111.4 | 95.9 | 3.2* | 101.8 | 107.8 | 0.0 | 106.0 | 1.4
S=C(NCCCN1CCOCC1)N1CCN(c2nc(-c3ccccc3)cs2)CC1 | 108.3 | 106.0 | 103.0 | 107.4 | 1.3* | 112.8 | 88.7 | 0.1 | 97.5 | -0.3
CC1CCN(Cc2nnc(-c3cccc(Br)c3)o2)CC1 | 106.1 | 100.3 | 102.9 | 100.3 | 0.3 | 104.2 | nt | nt | nt | nt
Cc1ccc2oc(C(=O)N3CCC(O)(c4cccc(C(F)(F)F)c4)CC3)c(C)c2c1 | 93.1 | 93.8 | 92.9 | 99.6 | 0.5* | 88.4 | 114.3 | 0.1 | 116.4 | 0.1
c1ccc2c(c1)Cc1cc(CN3CCOCC3)ccc1-2 | 90.9 | 90.1 | 90.5 | 93.8 | 5.9* | 90.2 | 84.1 | -0.2 | 122.2 | -0.1

Assay outcomes as filed in PubChem.
